In the supplement of paper PMC8253809:

Tests used:
Assay in all cases: growth inhibition (% activity, log2 RLU normalised to DMSO / staurosporine); higher = more growth inhibition
Settings in all cases: 33 µM
DIPGX29 = tested on: DIPGX29 (H3.3 K27M diffuse intrinsic pontine glioma line)
Method in brief: (§1)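 The growth-inhibition value is the median over replicates. pHGG cell lines and H9-derived neural stem cells on Geltrex-coated 384-well plates received approved drugs by pin tool at a single final concentration of about 33 μM, in triplicate, for 7 days at 37 °C, 5% CO2. CellTiter-Glo luminescence was log2-transformed and normalised per plate to % activity between solvent and positive control wells.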

DIPGX37 = tested on: DIPGX37 (H3.3 K27M diffuse intrinsic pontine glioma line)
Method in brief: as §1

DIPGX7 = tested on: DIPGX7 (H3.3 K27M diffuse intrinsic pontine glioma line)
Method in brief: as §1

DIPGX9 = tested on: DIPGX9 (diffuse intrinsic pontine glioma line)
Method in brief: as §1

HGGX39 = tested on: HGGX39 (paediatric high-grade glioma line)
Method in brief: as §1

HGGX6 = tested on: HGGX6 (H3.3 G34R paediatric high-grade glioma line)
Method in brief: as §1

HNSC = tested on: HNSC
Method in brief: as §1

SUDIPGIV = tested on: SUDIPGIV (diffuse intrinsic pontine glioma line)
Method in brief: as §1

SUDIPGVI = tested on: SUDIPGVI (diffuse intrinsic pontine glioma line)
Method in brief: as §1

SUDIPGXIII = tested on: SUDIPGXIII (diffuse intrinsic pontine glioma line)
Method in brief: as §1

Row | Compound | growth inhibition (DIPGX29) | growth inhibition (DIPGX37) | growth inhibition (DIPGX7) | growth inhibition (DIPGX9) | growth inhibition (HGGX39) | growth inhibition (HGGX6) | growth inhibition (HNSC) | growth inhibition (SUDIPGIV) | growth inhibition (SUDIPGVI) | growth inhibition (SUDIPGXIII)
1 | CC(C(=O)O)c1ccc2c(c1)Cc1cccnc1O2 (stereo not given) | 0.469% | 2.25% | 2.38% | 1.73% | 3.25% | 2.19% | 2.91% | -1.77% | 3.45% | -1.63%
2 | Cc1cc(=O)[nH]c(=S)[nH]1 | 0.66% | -0.151% | 2.93% | 1.41% | 3.23% | 0.504% | 4.39% | 2.24% | 4.36% | 1.21%
3 | CCOC(=O)CCC(=O)O[C@H]1[C@H](O[C@@H]2[C@@H](C)[C@H](O[C@H]3C[C@@](C)(OC)[C@@H](O)[C@H](C)O3)[C@@H](C)C(=O)O[C@H](CC)[C@@](C)(O)[C@H](O)[C@@H](C)C(=O)[C@H](C)C[C@@]2(C)O)O[C@H](C)C[C@@H]1N(C)C | -2.45% | -0.105% | 1.67% | -1.7% | -1.58% | -2.75% | 19.9% | -1.78% | -9.9% | 2.09%
4 | Cc1cc(C(C)(C)C)c(O)c(C)c1CC1=NCCN1 | 0.231% | 3.01% | 1.52% | 2.19% | 1.3% | 0.112% | 0.146% | 1.18% | 1.88% | 0.459%
5 | COc1cc([C@@H]2c3cc4c(cc3[C@@H](O[C@@H]3O[C@@H]5CO[C@@H](C)O[C@H]5[C@H](O)[C@H]3O)[C@H]3COC(=O)[C@H]23)OCO4)cc(OC)c1O | 12.6% | 4.92% | 8.84% | 24.1% | 10.5% | 9.51% | 61.4% | 38.2% | 3.89% | 5.92%
6 | CC(CCc1ccc(O)cc1)NCC(O)c1ccc(O)cc1 (stereo not given) | -1.35% | 0.666% | -1% | 0.398% | 3.25% | -2.19% | 5.04% | 2.35% | 2.3% | 0.356%
7 | CNS(=O)(=O)CCc1ccc2[nH]cc(C3CCN(C)CC3)c2c1 | 0.0879% | 3.2% | 0.944% | 1.8% | 1.37% | -0.244% | 1.62% | 1.09% | 2.79% | -1.47%
8 | O=C(NCCO[N+](=O)[O-])c1cccnc1 | -0.0278% | 2.96% | 1.16% | 1.21% | 0.669% | -4.02% | 46.8% | 0.797% | 1.67% | -0.184%
9 | O=C1NCC2(CCN(CCc3ccccc3)CC2)O1 | 0.324% | -0.568% | 0.908% | 1.98% | 1.24% | 0.472% | -0.511% | -1.95% | 0.357% | 0.871%
10 | O=C1c2ccccc2C(=O)C1c1ccccc1 | -0.501% | -1.03% | -0.877% | -0.146% | 1.52% | 0.118% | -1.43% | 0.701% | 0.683% | 0.357%
11 | CC(C)C(=O)Oc1ccc(CO)cc1[C@H](CCN(C(C)C)C(C)C)c1ccccc1 | 0.102% | -1.82% | 0.436% | 0.893% | 1.59% | -1.41% | 0.95% | -0.518% | 1.55% | 0.403%
12 | CCCCCCCCCCCCCCCC(=O)O[C@@H]1[C@@H](O)[C@@H](O)[C@@H]([C@H](NC(=O)[C@@H]2C[C@@H](CCC)CN2C)[C@H](C)Cl)O[C@@H]1SC | 0.38% | -0.882% | 0.64% | -0.0578% | 2.42% | 2.01% | -1.46% | 1.12% | 0.759% | -0.501%
13 | CC(C)NCC(O)c1ccc(NS(C)(=O)=O)cc1 (stereo not given) | -1.59% | 1.48% | 1.46% | 0.414% | 0.329% | -2.93% | 9.65% | 3.05% | 2.59% | -1.17%
14 | O=C(CCCN1CCC(O)(c2ccc(Cl)cc2)CC1)c1ccc(F)cc1 | 0.532% | 0.49% | 2.11% | 2.82% | 5.5% | 1.74% | 2.33% | 2.23% | 0.854% | 1.18%
15 | Cc1cn([C@H]2C[C@H](N=[N+]=[N-])[C@@H](CO)O2)c(=O)[nH]c1=O | 3.15% | 3.86% | 4.01% | 3.46% | 5.5% | 1.53% | 10.3% | 3.31% | 3.71% | -0.807%
16 | Nc1ccn([C@H]2CC[C@@H](CO)O2)c(=O)n1 | 1.28% | 0.314% | 0.245% | 2.8% | 6.49% | 1.48% | 17.8% | 15.2% | 0.499% | 1.84%
17 | CCCSc1ccc2[nH]c(NC(=O)OC)nc2c1 | 7.72% | 7.1% | 6.94% | 11.9% | 15.5% | 7.25% | 61.3% | 19% | -3.32% | 4.87%
18 | CCC(=O)O[C@]1(C(=O)CCl)[C@@H](C)C[C@H]2[C@@H]3C[C@H](F)C4=CC(=O)C=C[C@]4(C)[C@@]3(F)[C@@H](O)C[C@@]21C | 3.65% | 5.29% | 1.18% | 4.83% | 7.98% | 1.82% | -1.07% | 1.52% | 3.9% | 1.38%
19 | O=C(c1ccccc1)c1ccc2n1CCC2C(=O)O (stereo not given) | 1.07% | -0.408% | 0.977% | -1.13% | -0.11% | 1.54% | -1.61% | -5.47% | 0.251% | 0.0715%
20 | CN(C)[C@@H](CCOc1cccc2ccccc12)c1ccccc1 | 10.6% | 0.861% | 6% | 3.36% | 5.09% | 0.0424% | 67.5% | 3.4% | -2.24% | 0.415%
21 | C=C1c2cccc(O)c2C(O)=C2C(=O)[C@]3(O)C(O)=C(C(N)=O)C(=O)[C@@H](N(C)C)[C@@H]3[C@@H](O)[C@H]12 | -0.484% | 2.83% | -0.0391% | -1.06% | 2.68% | -0.509% | 0.179% | 2.28% | -1.04% | 1.14%
